Laboratory results taken from PubChem BioAssay AID1220 (Sanford-Burnham Center for Chemical Genomics, 2008).
Hit rate of the full screen: of about 190,000 compounds, about 1,300 (0.68%) were called active. Shown is part of a subset that was picked to be rich in actives. Unmarked numbers belong to inactive results. Rule as the data show it: active = inhibition above about 50%; inactive = the rest.

Molecular target: Mannose-6-phosphate isomerase (Homo sapiens) (UniProt P34949)
Test: human PMI inhibitors, high substrate, primary screen, biochemical, fluorescence intensity, high mannose 6-phosphate (AID 1220)
Conditions: recombinant PMI enzyme, coupled fluorescence intensity; at 20 µM; hits give high values

Chain of Mannose-6-phosphate isomerase (Homo sapiens) (P34949 whole entry, looked up): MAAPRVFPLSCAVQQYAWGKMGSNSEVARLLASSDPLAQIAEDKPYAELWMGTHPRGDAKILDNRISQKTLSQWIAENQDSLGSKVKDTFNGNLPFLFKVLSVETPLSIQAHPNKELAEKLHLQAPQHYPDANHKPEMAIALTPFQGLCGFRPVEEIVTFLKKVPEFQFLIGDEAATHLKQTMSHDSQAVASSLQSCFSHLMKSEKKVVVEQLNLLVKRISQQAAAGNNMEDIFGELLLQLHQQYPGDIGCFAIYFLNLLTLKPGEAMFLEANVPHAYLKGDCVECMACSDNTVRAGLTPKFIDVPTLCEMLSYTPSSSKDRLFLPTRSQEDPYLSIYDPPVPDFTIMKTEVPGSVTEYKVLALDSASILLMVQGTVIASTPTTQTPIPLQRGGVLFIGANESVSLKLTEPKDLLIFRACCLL

| SMILES | inhibition |
| --- | --- |
| CCOC(=O)c1cc2c(ccn2C)n1CC(=O)N(C)C | 44.7% |
| CCn1c(COc2ccc3c(c2)OCO3)nnc1SCC(=O)O | -46.4% |
| COc1cc2c(C#N)c(N3CCN(C)CC3)nc(N)c2c(N)n1 | 34.6% |
| CCOc1ccc(NC(=O)CN2CCN(CC(=O)Nc3ccc4c(c3)OCCO4)CC2)cc1 | -12.8% |
| Cc1nc(-c2ccccc2)ccc1C(=O)O | 0.4% |
| COCCn1c(SCc2cccnc2)nnc1-c1ccco1 | -18.7% |
| CCCOc1ccc(C(=O)c2nc3c(n2O)CCCC3)cc1 | -4.1% |
| Cn1ncc(N=Cc2ccccc2O)c1C(=O)Nc1ccccc1 | 16.9% |
| C/C(=N\Nc1ccccn1)c1ccc(C(C)C)cc1 | 11.6% |
| CCCCOC(=O)C1[C@H]2C(=O)N(CCc3ccccc3)C[C@]23C=C[C@H]1O3 (stereo not given in full) | -0.4% |
| COC(=O)c1c(O)c2c([nH]c1=O)CCCC2 | -0.6% |
| COc1ccc(/C=N/NC(=O)c2nn(-c3ccc(C)c(C)c3)c(=O)c3ccccc23)cc1 | 22.6% |
| C=CCSc1nc(-c2ccc3c(c2)OCO3)cc(C(F)(F)F)c1C#N | 11.5% |
| Cc1csc(NC(=O)c2ccccc2[N+](=O)[O-])n1 | -6.4% |
| Cc1c(Cl)c([N+](=O)[O-])nn1CCCC(=O)N1CCN(c2ccccc2)CC1 | -19.1% |
| c1ccc2c(NCCCN3CCOCC3)c3ccccc3nc2c1 | 8.7% |
| CNC(=O)CSc1nc(N)c2c3c(sc2n1)CCC3 | 7.8% |
| CN(C)N1C(N)=C(C#N)C(c2cccs2)C2=C1CCCC2=O (stereo not given) | 33.2% |
| COc1ccc(C(=O)/C=C/c2ccccc2)c(OC)c1 | 1.9% |
| O=C(CCl)Nc1cc(S(=O)(=O)N2CCCCCC2)ccc1Cl | 4.5% |
| COc1ccccc1NC(C)=O | 9.5% |
| Cc1ccc(NC(=O)C2CCCN2C(=O)NC2CCCCC2)cc1 (stereo not given) | 7.7% |
| CCN(CC)c1ccc(C=Nc2cc(C)ccc2C)c(O)c1 | 58.3% (active) |
| Cc1cc(C)c2ccc(C)[n+]([O-])c2c1O | -26.8% |
| CCc1cccc(NC(=O)Cn2cc(C=O)c3ccccc32)c1 | -9.7% |
| CCOC(=O)/C(C(=O)Nc1ccc(Br)cc1)=C1/NC(C)(C)Cc2ccccc21 | 3.4% |
| O=S(=O)(NCc1ccncc1)c1ccccc1 | -9.4% |

| SMILES | inhibition |
| --- | --- |
| Cc1ccc(NCc2ccccc2)cc1 | 9.2% |
| Cc1ccc(CCNC(=O)C2CCCN(C(=O)N(C)C)C2)cc1 (stereo not given) | -6.4% |
| Cc1ccc(CN(CC(=O)N/N=C/c2ccco2)S(=O)(=O)c2ccc(C)cc2)cc1 | 4.9% |
| CC1(C(=O)O)Sc2[nH]c(=O)sc2C2c3ccccc3OC(=O)C21 (stereo not given) | 14.1% |
| COc1ccc(/C=N\n2nnc3ccccc32)cc1 | -4.2% |
| CC(C)CCNC(=O)C(c1ccc(O)cc1)N(C(=O)C1COc2ccccc2O1)c1cccc(O)c1 (stereo not given) | 60.7% (active) |
| Cc1ccc(O)c(CNc2cccc3cccnc23)c1 | 63.8% (active) |
| COc1cc2c(cc1NC(=O)CSc1ccccn1)oc1ccccc12 | 4.8% |
| CCC(=O)N1CCc2cc(S(=O)(=O)NC(Cc3ccccc3)C(=O)NC3CCCCC3)ccc21 (stereo not given) | -11.2% |
| CCN1C(=O)c2cccc3c(S(=O)(=O)NCc4ccco4)ccc1c23 | 63% (active) |
| O=[N+]([O-])c1ccc(N2CCOCC2)cc1SCc1ccco1 | 68.5% (active) |
| Cc1ccc(S(=O)(=O)CC2CSc3nc4ccccc4n32)cc1 (stereo not given) | 9.4% |
| O=C1CCCC(O)=C1C1C2=C(CCCC2=O)Oc2ccccc21 (stereo not given) | 6.5% |
| CC(=O)NC(CCS(C)(=O)=O)C(=O)Nc1ccccc1C (stereo not given) | 3.2% |
| Cc1cc(C)nc(NC(=O)c2cc(Br)ccc2Cl)n1 | -2.5% |
| Cc1ccc(CN2CCCC(CO)(Cc3ccccc3C)C2)s1 (stereo not given) | 13% |
| CCOc1ccccc1NC(=O)COC(=O)C(CC)c1ccccc1 (stereo not given) | 64.5% (active) |
| CCOC(=O)c1c(NC(=O)CSc2nnc(CNC(=O)c3ccco3)n2C)sc2c1CCC2 | 4.5% |
| COc1ccc2c(c1)CCC1C2=NN(/C(C)=C\C(C)=O)C1c1ccc(F)cc1 (stereo not given) | 54.4% (active) |
| CCN1CCN(Cc2nc3c(c(=O)n(C)c(=O)n3C)n2CCc2ccccc2)CC1 | -1.1% |
| COc1ccc(-n2cnc3cc([N+](=O)[O-])ccc32)cc1 | 3.2% |
| Cc1nc2ccc(Nc3nc4cc(S(=O)(=O)N5CCOCC5)ccc4o3)cc2s1 | 61.9% (active) |
| COc1cc(C2C3=C(CCCC3=O)Nc3ccc4ncccc4c32)ccc1O (stereo not given) | 27.4% |
| COC(=O)c1cccc(NC(=S)N2CCCCC2)c1 | -3.2% |
| Cc1ccc(Cl)cc1NC(=O)C[n+]1ccc(Cc2ccc([N+](=O)[O-])cc2)cc1 | 55.3% (active) |
| COc1ccccc1-n1cnnc1SCC(=O)NCC1CCCO1 (stereo not given) | -9.1% |
| CCOC(=O)COn1c(=O)c(=O)n(O)c2ccccc21 | 24.9% |

| SMILES | inhibition |
| --- | --- |
| COc1cc(C(=O)O/N=C2/C=C(C)C(=O)C=C2C)cc(OC)c1OC | 53.5% (active) |
| O=Cc1ccc(O)c(O)c1 | -5% |
| COc1ccccc1NC(=O)Nc1cc(NC(=O)Nc2ccccc2OC)c(C)nc1C | -9.6% |
| CCOC(=O)N1CCN(C2=Nc3cccc4cccc2c34)CC1 | 58.5% (active) |
| COc1ccc(CN=CC2=C(O)CNC2=O)cc1OC | -8.2% |
| CN(CC(=O)Nc1ccc(N2CCOCC2)cc1)C(=O)C1CCCC1 | 9.6% |
| COc1ccc(NC(C)C(=O)Nc2cc(C(F)(F)F)ccc2N2CCOCC2)c(OC)c1 (stereo not given) | 24% |
| CCOC(=O)CNC(=O)C1(c2ccccc2)CCCC1 | 3.8% |
| Cc1cc(F)ccc1N1CCC(N2CCN(CCC(C)C)C(CCO)C2)CC1 (stereo not given) | 4.2% |
| O=C(COC(=O)c1cc2c(s1)CCCC2)Nc1ccc(Cl)cn1 | 4.6% |
| COC(=O)CCC/C=C1/SCC(NC(=O)c2ccccc2)/C1=N/O (stereo not given) | -7.4% |
| COc1ccc2cc(/C=N/NC(=O)CN(c3ccccc3)S(=O)(=O)c3ccccc3)c(Cl)nc2c1 | 5.6% |
| CC(C)c1cc(Nc2cccc(O)c2)cc(C(C)C)c1O | 53.6% (active) |
| CCN(Cc1cc(=O)n2ccsc2n1)c1cccc2ccccc12 | 67.3% (active) |
| O=C(c1cc2ccccc2o1)N1CCCC1 | -0.3% |
| Cc1ccccc1NC(=O)c1oc(=O)c2ccccc2c1-c1ccccc1 | -3.9% |
| COc1ccc(CCNC(=O)CCCn2nc(C)c([N+](=O)[O-])c2C)cc1OC | 8.3% |
| Cc1ccccc1NC(=O)C1CCCN(S(=O)(=O)c2c(C)noc2C)C1 (stereo not given) | -2.1% |
| CCOc1ccc(NC2CCN(C(C)=O)CC2)cc1 | 33.1% |
| COc1cccc(CNC(=O)CCC2CCCN(C(=O)CCC(F)(F)F)C2)c1 (stereo not given) | 7.7% |
| COC(=O)c1ccccc1NC(=O)CSc1nc(-c2ccco2)cc(C(F)(F)F)n1 | 12.4% |
| COC(=O)CN(C)C(=O)CC1C(=O)NCCN1CC(C)(C)C (stereo not given) | 56.5% (active) |
| CCOc1cc(NC(=S)NCC2CCCO2)c(OCC)cc1NC(=O)c1ccc(OC)cc1 (stereo not given) | 35% |
| Cc1cc(Nc2c(C#N)c(N)nn2C)ccc1F | 0.7% |
| CC(C)CSc1n[nH]c(N)n1 | -6.6% |
| Cc1cc(C)nc(N/N=C/c2ccc(N3CCOCC3)cc2)n1 | 4.7% |
| CN1C(=S)SC(N(O)C(=O)Nc2ccc(Cl)c(Cl)c2)C1(C)C (stereo not given) | 12.6% |

| SMILES | inhibition |
| --- | --- |
| COCc1ccc(CN2CCc3c([nH]c4ccccc34)C2C(C)(C)C)o1 (stereo not given) | 14.1% |
| COC(=O)c1ccccc1NC(=O)CNc1cc(Cl)ccc1N1CCOCC1 | 9.8% |
| CC(C)(C)c1nn(-c2ccccc2)c2nc(Cl)c(C=O)cc12 | -0.4% |
| CCOC(=O)c1ccc(N/C=C2/CCCC(C)C2=O)cc1 (stereo not given) | 8.1% |
| COc1ccc(S(=O)(=O)Nc2cc3c4c(oc3c3ccccc23)CCCC4=O)cc1 | 14.6% |
| COc1ccc2[nH]c(=O)c(CNc3cccc(C)c3)cc2c1 | 55.1% (active) |
| COCCN1C(=O)/C(=C/c2ccc(OCc3ccc(C(=O)O)cc3)c(OC)c2)SC1=Nc1ccccc1 | 5.1% |
| COC(=O)C1=C(C)N(c2ccc(OC)c(OC)c2)C(=O)C1 | -12.5% |
| O=C(O)C1CN(c2nc(Cl)ccc2[N+](=O)[O-])C1 | 47.3% |
| Fc1ccccc1NC(=S)NCCc1ccccc1 | -7.1% |
| Cc1ccc(Nc2nc3ccccc3c(=O)[nH]2)cc1C | -5% |
| O=C1S/C(=C/c2ccc(N3CCOCC3)o2)C(=O)N1Cc1ccc(F)cc1 | 45.3% |
| N#Cc1cc(Cl)c(N2CCOCC2)cc1C#N | -7.2% |
| OCCN1CCN(Cc2cc(Cl)c3cccnc3c2O)CC1 | 48.3% |
| C=CCn1c(NC(=O)c2ccccc2Cl)c(C#N)c2nc3ccccc3nc21 | 54.5% (active) |
| COc1ccc(NC(=S)NCC2CCN(c3ccc(OC)cc3)C2)cc1 (stereo not given) | 55.3% (active) |
| CC(C)COc1ccc(S(=O)(=O)n2cc(F)c(=O)[nH]c2=O)cc1 | 50.5% (active) |
| COc1cc(-c2nnc(COC(=O)c3cc(C)nc4ccc(C)cc34)o2)cc(OC)c1OC | 13% |
| N#C/C(=C\c1ccncc1)C(N)=O | 17.1% |
| CCOC(=O)Cn1c(=O)oc2cc(S(=O)(=O)Nc3c(C)cc(C)cc3C)ccc21 | 5.9% |
| COc1cc(/C=N/NC(N)=O)ccc1OC(=O)c1ccco1 | 3.7% |
| COc1cccc(=O)c2c(C)n(C)c(C)c12 | -5% |
| CC(=O)N1CC=C2C(C#N)=C(N)C(C#N)(C#N)C(CCc3ccccc3)C2C1 (stereo not given) | 14% |
| O=C(CNc1cccc2ccccc12)c1ccc([N+](=O)[O-])cc1 | 57.5% (active) |
